Assay outcomes from PubChem.
This is a sample that favours compounds with a hit; in the whole collection about 7.5% have one here.
FLuc modulator = inhibits or activates purified firefly luciferase, miR-21 counter-screen; Potency, µM (series often up to 57.5 µM), actives largely listed as inhibitors; purified FLuc, Km substrates, luminescence inhibition; P08659; 360,000 tested, 6.9% active; also: nearly all actives have a fitted effect of over 55% in size
Target sequence (P08659 whole entry, looked up): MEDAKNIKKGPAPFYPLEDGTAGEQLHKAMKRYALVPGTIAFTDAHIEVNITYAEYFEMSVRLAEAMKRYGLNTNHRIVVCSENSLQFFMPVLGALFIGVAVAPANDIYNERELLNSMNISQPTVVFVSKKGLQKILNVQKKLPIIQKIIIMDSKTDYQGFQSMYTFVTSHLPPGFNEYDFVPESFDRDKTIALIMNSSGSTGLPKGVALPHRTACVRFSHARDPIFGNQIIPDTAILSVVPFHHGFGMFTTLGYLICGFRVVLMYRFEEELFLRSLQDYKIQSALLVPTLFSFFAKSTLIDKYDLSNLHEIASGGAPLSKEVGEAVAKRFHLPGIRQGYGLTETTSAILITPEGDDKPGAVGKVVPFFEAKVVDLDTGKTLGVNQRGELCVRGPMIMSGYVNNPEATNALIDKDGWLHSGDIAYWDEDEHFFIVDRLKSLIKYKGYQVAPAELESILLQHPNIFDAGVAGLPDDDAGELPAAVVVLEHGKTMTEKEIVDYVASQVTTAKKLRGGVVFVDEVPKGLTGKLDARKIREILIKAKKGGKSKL
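Purified P. pyralis luciferase (10nM final) with 10uM D-luciferin and 10uM ATP (Km levels) in 50mM Tris acetate pH 7.5, 10mM Mg acetate, 0.01% Tween-20, 0.05% BSA; qHTS 6-point titration, ~60 µM downward; luminescence read.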
SMN2 splice enh = increases expression of the SMN2 splice variant; AID 1458; 210,000 tested, 2.8% active; Potency, µM (series often up to 46.1 µM), actives largely listed as activators; HEK293 SMN2-luciferase splicing reporter, luminescence, 30-36 h; also: nearly all actives have a fitted effect of over 55% in size
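qHTS luciferase splicing reporter: luminescence rises when SMN2 exon 7 is included in transfected HEK293 cells. Compound exposure lasted 30-36 h at 37C, with 4.5 mM final sodium butyrate as control, followed by a ONE-Glo read.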
ELG1 genotoxic = inducers of genotoxicity in HEK293T ELG1-luciferase cells. Potency, µM (series often up to 46 µM), most hits filed as activators. 330,000 tested, 1.3% active. HEK293T ELG1-luciferase reporter, luminescence, 16 h; also: nearly all actives have a fitted effect of over 60% in size
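Genotoxicity was scored as increased ELG1-luciferase reporter signal, measured by ONE-Glo luminescence (30 min, room temperature). Compound or vehicle exposure of the HEK293T reporter cells lasted 16 hr at 37°C.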
NPC1 prom act = NPC1 promoter activation; 320,000 tested, 2.4% active; Potency, µM (doses to about 9.22 µM), usual class: activators; Huh7 NPC1 promoter luciferase reporter, 24 h; also: nearly all actives have a fitted effect of over 60% in size
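Huh7 cells stably carrying NPC1 promoter–luciferase, plated in Opti-MEM with 10% FBS for 2 h, were exposed to compound in DMSO for 24 h at 37 °C; luciferase reagent was added for 10 min and luminescence read.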
Rab9 promoter act = Rab9 promoter activation; Huh7 Rab9 promoter-luciferase reporter, luminescence, 24 h; Potency, µM (series often up to 9.22 µM), actives largely listed as activators; 320,000 tested, 2.8% active; also: nearly all actives have a fitted effect of over 60% in size
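Rab9 promoter-driven luciferase in stably transfected Huh7 cells; 1500 cells/well rested 2 h, exposed to compound in DMSO for 24 h at 37 °C, 5% CO2. Luminescence read 10 min after adding luciferase reagent at ambient temperature.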
Numbers stand for hits; 0 = inactive; ? = inconclusive; - = not tested or not shown; ! = a repeat was not active; [ ] = another dose, or the depositor's remark. Calls follow the shape of the dose curve; as a rule, active = well fitted curve in the direction sought with a large enough effect; inconclusive = small, poorly fitted or top-dose-only effect, or another doubt; inactive = no such curve, though single readings can be large; an effect the other way counts as inactive or inconclusive.

SMILES | FLuc modulator | SMN2 splice enh | ELG1 genotoxic | NPC1 prom act | Rab9 promoter act
CCOc1ccc(C2CC(c3c(O)n(C)c(=O)n(C)c3=O)=NN2)cc1 (stereo not drawn) | 0.95µM | - | 0 | ? | ?
COc1ccc(CCn2c(O)c(C=NCc3cccnc3)c(=O)[nH]c2=O)cc1OC | 0 | 0 | 0 | 0 | 0
COc1cc(N2CCOCC2)ccc1/C=C1\C(=O)NC(=O)N(Cc2ccc3c(c2)OCO3)C1=O | 17µM | 0 | 0 | 0 | 0
Cc1cc(C(=O)CS(=O)(=O)c2ccccc2)cc(C)c1OC(=O)N(C)C | 6.7µM | 10µM | 0 | 3.2µM | 0.79µM
C[C@@H](Cc1ccc(Cl)cc1Cl)NO | - | 0[9.22 µM] | - | - | -
CNC(=O)Oc1cccc(-c2cn3cc(Cl)ccc3n2)c1 | 2.7µM | ? | ? | 3.2µM | 3.5µM
CN(C)c1ccc(/C=C/[N+](=O)[O-])cc1 | ? | 11µM | ? | 0 | 0
CCOc1ccc(N2C(=O)/C(=C/c3ccco3)C(=O)NC2=S)cc1 | ? | - | 0 | 0 | 0
Cc1ccc(OC(=O)c2ccc(Br)o2)cc1 | 4.8µM | 0 | 0 | 0 | 0
CN1C(=O)C(=Cc2ccc(Sc3ccccc3)o2)C(=O)N(C)C1=O | ? | 0 | 0 | 0 | 0
CC(CN)CC(=O)O (stereo not drawn) | - | 0 | - | - | -
O=C(O)/C=C\c1ccc[c]([Sb])c1 | - | 0[9.22 µM] | - | - | -
NC(=NCc1ccc(Cl)cc1)SCCCc1cnc[nH]1 | - | 0 | - | - | -
N#CC(C(=O)C12CC3CC(CC(C3)C1)C2)c1nc2ccccc2[nH]1 (stereo not drawn) | 11µM | 0 | 0 | 0 | 0
O=c1c2ccccc2nc(/C=C/c2cccnc2)n1Cc1ccccc1 | 27µM | - | 0 | 0 | 0
O=c1[nH]c(O)c(N=Nc2ccc3c(c2)OCCO3)c(=O)[nH]1 | 1.5µM | 0 | ? | 0 | 0
Cc1ccc(CNC(=O)c2ccccc2NC(=O)c2nsc3ccccc23)cc1 | 16.9µM | - | - | - | -
CC1=Nc2ccccc2/C1=C/c1c(O)[nH]c(=O)[nH]c1=O | 0 | - | 0 | 0 | 0
Cc1ccc(NC(=O)c2cc(S(=O)(=O)N3CCOCC3)c(Cl)cc2Cl)cc1 | 0 | 0 | - | - | -
O=C1NC(=O)N(c2ccccc2)C(=O)/C1=C/c1ccc2c(c1)Cc1ccccc1-2 | 21µM | 0 | 0 | 0 | 0
COc1cc(/C=C2\C(=O)NC(=O)N(c3ccccc3)C2=O)cc(OC)c1O | 21µM | 0 | 0 | 0 | 0
Cc1cc(/C=C2\C(=O)NC(=O)N(Cc3ccco3)C2=O)c(C)n1-c1ccc(C(=O)O)cc1 | 0 | - | 0 | 0 | 0
CN(C)C(=O)Oc1ccc2c(c1)O/C(=C\c1cccc(Cl)c1)C2=O | 27µM | - | 0 | ? | ?
O=C(CN1CCCC1=O)Nc1ccccc1 | 0 | 0 | 0 | 0 | 0
C[C@@H](O)CN(CCN(C[C@@H](C)O)C[C@@H](C)O)C[C@@H](C)O.O=[N+]([O-])O.[Cu] | - | 0[9.22 µM] | - | - | -
SMILES | FLuc modulator | SMN2 splice enh | ELG1 genotoxic | NPC1 prom act | Rab9 promoter act
NCCSC(c1ccccc1)c1ccccc1 | - | 0[9.22 µM] | - | - | -
CN(CCC(=O)O)C1=Nc2ccc(Cl)cc2C(c2ccccc2)=[N+]([O-])C1 | - | 0[9.22 µM] | - | - | -
Cc1ccc(N=Nc2cc(C)ccc2N)cc1 | 0.19µM | - | 0.46µM | 0.5µM | 0.32µM
O=C(C1CC(c2ccccc2O)=NO1)N1CCC2(CC1)OCCO2 (stereo not drawn) | 11µM | ? | 16µM | 3.5µM | ?
N=C1c2ccccc2CN1CC(=O)c1ccccc1 | 15µM | 11µM | ? | 0 | ?
O=c1[nH]c(=S)[nH]c(O)c1N=Nc1cc2c(cc1[N+](=O)[O-])OCO2 | ? | 0 | 0 | 0 | 0
Cc1cc(NC(=O)c2cccn(Cc3cccc(Cl)c3)c2=O)no1 | 0 | - | - | - | -
O=C(Nc1ccc2c(c1)OCO2)c1cccn(Cc2cccc(F)c2)c1=O | 27µM | - | - | - | -
O=C(NCc1ccccc1)c1cccn(Cc2ccccc2)c1=O | 0 | - | 0 | 0 | 0
Cc1cc2c(C(C)C)c(O)c(O)c(C=O)c2c(O)c1-c1c(C)cc2c(C(C)C)c(O)c(O)c(C=O)c2c1O | 13µM! | 0 | ? | 0 | 0
O=C(Nc1ccccc1F)Oc1cccc(OC(=O)Nc2ccccc2F)c1 | 17µM | - | 0 | 3.5µM | 2.8µM
